Values without a mark were called inactive. How the calls were made is not given here.
Biological target: Pantothenate synthetase (Mycobacterium tuberculosis (strain ATCC 25618 / H37Rv)) (UniProt P9WIL5)
Assay: Coupled enzyme confirmation of inhibitors against recombinant Mtb PanC (AID 375);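 further: 0% = full reaction with vehicle and 100% = no enzyme background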
Conditions: coupled enzyme assay; at 10 µM, stronger effect = higher value

Sequence of Pantothenate synthetase (Mycobacterium tuberculosis (strain ATCC 25618 / H37Rv)) (P9WIL5 whole entry, looked up): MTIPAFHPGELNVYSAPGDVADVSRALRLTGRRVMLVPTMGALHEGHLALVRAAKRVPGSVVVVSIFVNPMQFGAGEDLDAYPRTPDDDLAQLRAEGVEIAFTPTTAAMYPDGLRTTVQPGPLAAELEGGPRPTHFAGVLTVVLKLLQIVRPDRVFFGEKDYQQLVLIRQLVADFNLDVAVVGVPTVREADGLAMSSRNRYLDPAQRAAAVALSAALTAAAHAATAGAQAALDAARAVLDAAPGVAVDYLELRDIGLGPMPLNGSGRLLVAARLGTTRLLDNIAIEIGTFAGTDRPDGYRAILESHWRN

Q: Which inhibition does the source give for `CCC(=O)OCCn1c(=O)c2cc3c(=O)n(CCOC(=O)CC)c(=O)c3cc2c1=O` here?
A: The inhibition was 0%.

Q: With `CCOc1cc(C2C3=C(CCCC3=O)N(C)C3=C2C(=O)CCC3)cc(Cl)c1O` as the molecule, how does the inhibition read?
A: Its inhibition is 0%.

Q: Which inhibition does the source give for `CCN(CC)CCNC(=O)c1ccc(N)cc1` here?
A: Its inhibition is 0%.

Q: With `CCCCCCOC(=O)C(C#N)c1nc2ccccc2nc1N1CCCCC1` (stereo not given) as the molecule, how does the inhibition read?
A: The inhibition was 0%.

Q: `CC(=O)N[C@@H](CS)C(=O)O` was tested. Which inhibition did it give?
A: The inhibition was 0%.

Q: Which inhibition does the source give for `CCOC(=O)N1CCC(=C2c3ccc(Cl)cc3CCc3cccnc32)CC1` here?
A: The inhibition was 5%.

Q: How did the inhibition turn out when `O=C(Nc1ccc(-c2nc3ncccc3o2)cc1)c1ccc(Br)o1` was run?
A: Its inhibition is 15%.

Q: `Cn1c2ccccc2c2ncn(CCCN3CCOCC3)c(=O)c21` was tested. Which inhibition did it give?
A: The inhibition was 0%.

Q: Which inhibition does the source give for `COCCNc1nc(SCC(=O)N2CCN(c3ccccc3)CC2)nc2ccccc12` here?
A: The inhibition was 5%.

Q: Which inhibition does the source give for `CC(NCCC(c1ccccc1)c1ccccc1)c1ccccc1` (stereo not given) here?
A: Its inhibition is 0%.

Q: How did the inhibition turn out when `CCN(CC(=O)NCc1cccs1)C(=O)c1cc(S(=O)(=O)N2CCOCC2)ccc1C` was run?
A: The inhibition was 0%.

Q: `O=C1CCCc2c1nn(-c1ccccc1)[n+]2[O-]` was tested. Which inhibition did it give?
A: Its inhibition is 0%.

Q: How did the inhibition turn out when `COC(=O)C1=C(C)OC(N)=C(C#N)C1c1ccccc1` (stereo not given) was run?
A: The inhibition was 0%.

Q: With `COCCCNC(=O)C1CCN(C(=O)Nc2ccc(Cl)cc2)CC1` as the molecule, how does the inhibition read?
A: The inhibition was 0%.

Q: For `Cc1noc(C)c1CSc1nnc(-c2ccncc2)n1-c1cccc(Cl)c1C`, which inhibition is on record?
A: Its inhibition is 0%.

Q: For `Cc1nn(-c2ccccc2)c2sc(C(=O)N3CCOCC3)cc12`, which inhibition is on record?
A: Its inhibition is 0%.

Q: For `COc1ccc(N2CCN(CCCNS(=O)(=O)c3c(C)noc3/C=C/N(C)C)CC2)cc1`, which inhibition is on record?
A: Its inhibition is 15%.

Q: With `COc1ccc(-c2c(=O)n(OCc3ccccn3)c3ccccc3[n+]2[O-])cc1OC` as the molecule, how does the inhibition read?
A: Its inhibition is 3%.

Q: `Cc1ccc(C)c2[nH]c(=O)c(CN(CCN3CCCC3)C(=O)Nc3cccc(Cl)c3)cc12` was tested. Which inhibition did it give?
A: Its inhibition is 0%.

Q: `O=C(Nc1cccc(OCC(=O)N2CCOCC2)c1)C1CCCCC1` was tested. Which inhibition did it give?
A: Its inhibition is 0%.

Q: `O=C(Nc1cccc(F)c1)c1ccc2c(c1)OCO2` was tested. Which inhibition did it give?
A: The inhibition was 2%.

Q: With `CCCCC(=O)Nc1c(O)c2ccccc2[nH]c1=O` as the molecule, how does the inhibition read?
A: The inhibition was 0%.

Q: `COc1ccccc1-c1c(C)nn2c(N3CCC4(CC3)OCCO4)cc(C)nc12` was tested. Which inhibition did it give?
A: The inhibition was 5%.

Q: With `COc1ccc(C(=O)Nc2ccccc2C(=O)NCCN2CCOCC2)cc1` as the molecule, how does the inhibition read?
A: The inhibition was 0%.

Q: With `Cc1cccc(-n2c(N)c(C(=O)N3CCN(C)CC3)sc2=S)c1` as the molecule, how does the inhibition read?
A: Its inhibition is 1%.

Q: `COc1ccc(OC)c(S(=O)(=O)Nc2ccccc2SC)c1` was tested. Which inhibition did it give?
A: The inhibition was 3%.

Q: How did the inhibition turn out when `O=C(CN1C(=O)c2ccccc2S1(=O)=O)NCc1ccccn1` was run?
A: The inhibition was 0%.

Q: How did the inhibition turn out when `COc1ccccc1OC(=O)c1ccc(SC)cc1OC` was run?
A: The inhibition was 2%.

Q: Which inhibition does the source give for `Cc1ccc(S(=O)(=O)N(CC(=O)NCc2ccco2)Cc2ccccc2F)cc1` here?
A: The inhibition was 0%.

Q: How did the inhibition turn out when `Cc1ccccc1C(OCCN(C)C)c1ccccc1` (stereo not given) was run?
A: The inhibition was 0%.

Q: Which inhibition does the source give for `O=C(CN1CCOCC1)Nc1cccc(C(=O)Nc2cccc(C(F)(F)F)c2)c1` here?
A: Its inhibition is 2%.

Q: How did the inhibition turn out when `COCCCC/C(=N\OCCN)c1ccc(C(F)(F)F)cc1` was run?
A: Its inhibition is 0%.

Q: With `COC(=O)c1c(NC(=O)CCc2ccc(C)o2)sc(C)c1C` as the molecule, how does the inhibition read?
A: The inhibition was 1%.

Q: How did the inhibition turn out when `CCCS(=O)(=O)N1CCCC(C(=O)N2CCC(Cc3ccccc3)CC2)C1` (stereo not given) was run?
A: Its inhibition is 0%.

Q: With `Cc1ccc(S(=O)(=O)NCCCCC(NC(=O)OC(C)(C)C)C(=O)O)cc1` (stereo not given) (tested in a mixture with another compound) as the molecule, how does the inhibition read?
A: The inhibition was 0%.

Q: Which inhibition does the source give for `CCN(CC)S(=O)(=O)c1ccc(C(=O)Oc2ccc3c(c2)OCO3)cc1` here?
A: The inhibition was 2%.

Q: How did the inhibition turn out when `COCCn1nnnc1C(c1cc2ccc(OC)cc2[nH]c1=O)N1CCc2ccccc2C1` (stereo not given) was run?
A: Its inhibition is 0%.

Q: With `CSc1ccccc1N=CC1=C(O)CC(C)(C)CC1=O` as the molecule, how does the inhibition read?
A: The inhibition was 0%.

Q: With `Cc1cccc(-c2c3c(=O)n(C)c(=O)n(C)c3cn2-c2ccc(O)cc2)c1` as the molecule, how does the inhibition read?
A: Its inhibition is 0%.

Q: `O=C(CSc1ncnc2c1cnn2Cc1ccccc1)Nc1ccc2c(c1)OCCO2` was tested. Which inhibition did it give?
A: The inhibition was 5%.
